PubChem BioAssay
Potency and affinity values are given separately. Inconclusive results are not listed. Activity calls are given as the source filed them. Unless noted, no rule for the calls is given here.

What was measured:
[1] = RMG-1 ovarian cancer cell viability loss – cherry-pick, dose response (AID 687029;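 active = signal drop whose fitted half-maximal concentration is at most twice the top valid dose, in every test run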;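 also: cells exposed to compound for 96 hours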); conditions: RMG-1 viability, CellTiterGlo ATP luminescence, 96 h; series mostly up to 35 µM
[2] = IOSE-T80 viability loss, PAX8-independent line – cell-based, cherry-pick, selectivity assay for PAX8 inhibitor project, dose response (AID 687032;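 active = fitted half-maximal concentration for viability loss no higher than twice the top valid dose, in every repeat run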;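 also: cells exposed to compound for 96 h before reading; 0% = neutral control wells and -100% = 2 µM mitoxantrone kill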); conditions: CellTiterGlo ATP luminescence, 96 h; series mostly up to 35 µM
[3] = CMV-driven luciferase expression suppression in HEK293 – cell-based, luminescence, dry powder, counter-screen for Pax8 inhibitor project, dose response (AID 743020;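 active = signal-lowering compounds whose fitted half-maximal concentration is at or below twice the top tested dose in every run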;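 also: HEK293 cells stably expressing the CMV luciferase reporter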); conditions: HEK293 CMV-luciferase reporter, SteadyGlo luminescence, 24 h; series mostly up to 35 µM
[4] = general cell-killing toxicity readout – plate reader, dry powder samples, cytotoxicity control for PAX8 inhibitor project, dose response (AID 743021); conditions: cell line, non-specific cytotoxicity counter-screen; series mostly up to 35 µM
[5] = IGROV1 cell killing – plate reader, dry powder samples, PAX8 inhibitor project, dose response (AID 743043); conditions: IGROV1 ovarian cancer cell cytotoxicity; series mostly up to 35 µM;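 also: more negative means fewer viable cells or more cytotoxicity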
[6] = OVCAR-3 cell viability loss – plate reader, dry powder samples, PAX8 inhibitor project, dose response (AID 743044); conditions: NIH:OVCAR-3 ovarian cancer cell viability; max activity: at 35 µM, active compounds read low unless noted; series mostly up to 50 µM
[7] = toxicity toward immortalized ovarian surface epithelium – cell-based, plate reader, dry powder samples, cytotoxicity control for PAX8 inhibitor project, dose response (AID 743045); conditions: IOSE-T80 ovarian epithelial cells; series mostly up to 35 µM;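 also: 0% = neutral control median and -100% = positive control median; more negative values mean more cell killing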
[8] = A2780 cell killing – plate reader, dry powder samples, cytotoxicity control, dose response (AID 743046); conditions: A2780 ovarian cancer cytotoxicity; series mostly up to 35 µM;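 also: 0% = neutral control wells and -100% = cytotoxic reference compound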

Measured: max activity

C[C@@H]1CN([C@@H](C)CO)C(=O)c2cc(NS(=O)(=O)c3ccc(F)cc3)ccc2O[C@@H]1CN(C)Cc1ccc(C(F)(F)F)cc1
inactive: [1] | [2] | [3] | [4] | [5] | [6] -27.7% | [7] | [8]

C[C@@H]1CN([C@H](C)CO)C(=O)c2c(c3ccccc3n2C)-c2ccccc2CO[C@@H]1CN(C)S(=O)(=O)c1ccc(C(F)(F)F)cc1
inactive: [1] | [2] | [3] | [4] | [5] | [6] -18.1% [at 16 µM, active compounds read low] | [7] | [8]

O=C(Nc1cccc(F)c1)N1CCCCN2[C@@H](CO)[C@@H](c3ccc(-c4ccncc4)cc3)[C@@H]2C1
inactive: [1] | [2] | [3] | [4] | [5] | [6] 12.6% [at 1 µM, active compounds read low] | [7] | [8]

Cc1ccc(S(=O)(=O)Nc2ccc3c(c2)C(=O)N([C@H](C)CO)C[C@@H](C)[C@H](CN(C)S(=O)(=O)c2ccc(Cl)cc2)OCCCC[C@H](C)O3)cc1
inactive: [1] | [2] | [3] | [4] | [5] | [6] -15.5% | [7] | [8]

C[C@H]1CN([C@@H](C)CO)C(=O)c2cc(NS(=O)(=O)c3ccc(Cl)cc3)ccc2O[C@H]1CN(C)Cc1ccc(Cl)c(Cl)c1
inactive: [1] | [2] | [3] | [4] | [5] | [6] -29.6% | [7] | [8]

O=C(C[C@H]1C[C@@H]2c3cc(NC(=O)Nc4ccc(C(F)(F)F)cc4)ccc3O[C@@H]2[C@@H](CO)O1)NCCc1ccccc1
inactive: [1] | [2] | [3] | [4] | [5] | [6] -7.36% [at 8 µM, active compounds read low] | [7] | [8]

C[C@@H]1CN([C@@H](C)CO)C(=O)c2c(c3ccccc3n2C)-c2ccccc2CO[C@H]1CN(C)S(=O)(=O)c1ccccc1F
inactive: [1] | [2] | [3] | [4] | [5] | [6] -17.2% [at 18 µM, active compounds read low] | [7] | [8]

C[C@@H]1CCCCO[C@@H](CN(C)Cc2ccc(Cl)c(Cl)c2)[C@H](C)CN([C@H](C)CO)C(=O)c2cc(NS(=O)(=O)c3ccc(F)cc3)ccc2O1
inactive: [1] | [2] | [3] | [4] | [5] | [6] -22% | [7] | [8]

Cc1ccc(S(=O)(=O)N(C)C[C@@H]2OCCCC[C@H](C)Oc3ccc(NS(=O)(=O)c4cccs4)cc3C(=O)N([C@H](C)CO)C[C@H]2C)cc1
inactive: [1] | [2] | [3] | [4] | [5] | [6] 5.96% | [7] | [8]

C[C@@H]1CCCCO[C@@H](CN(C)Cc2ccc(Cl)c(Cl)c2)[C@H](C)CN([C@H](C)CO)C(=O)c2cc(NC(=O)Nc3ccc(F)cc3)ccc2O1
inactive: [1] | [2] | [3] | [4] | [5] | [6] -37% | [7] | [8]

COc1ccccc1C#Cc1ccc2c(c1)O[C@H](CN(C)Cc1cccnc1)[C@H](C)CN([C@H](C)CO)S2(=O)=O
inactive: [1] | [2] | [3] | [4] | [5] | [6] -36.9% | [7] | [8]

C[C@@H]1CCCCO[C@@H](CN(C)Cc2ccccc2)[C@H](C)CN([C@H](C)CO)C(=O)c2cc(NC(=O)Nc3ccc(C(F)(F)F)cc3)ccc2O1
inactive: [1] | [2] | [3] | [4] | [5] | [6] -20.2% [at 16 µM, active compounds read low] | [7] | [8]

Cc1ccc(S(=O)(=O)N(C)C[C@H]2OCCCC[C@H](C)Oc3ccc(NS(=O)(=O)c4ccc(Cl)cc4)cc3C(=O)N([C@@H](C)CO)C[C@@H]2C)cc1
inactive: [1] | [2] | [3] | [4] | [5] | [6] 10.8% [at 2.1 µM, active compounds read low] | [7] | [8]

C[C@@H]1CN([C@@H](C)CO)C(=O)Cc2cc(NC(=O)Nc3ccc(C(F)(F)F)cc3)ccc2O[C@H]1CN(C)C(=O)Nc1ccc(C(F)(F)F)cc1
inactive: [1] | [2] | [3] | [4] | [5] | [6] -32.2% | [7] | [8]

C[C@@H]1CN([C@H](C)CO)C(=O)c2c(c3ccccc3n2C)-c2ccccc2CO[C@H]1CN(C)C(=O)Nc1cccc(C(F)(F)F)c1
inactive: [1] | [2] | [3] | [4] | [5] | [6] -25.5% [at 16 µM, active compounds read low] | [7] | [8]

C[C@H](CO)N1C[C@H](C)[C@H](CN(C)S(=O)(=O)c2ccc(F)cc2)OCCCC[C@H](C)Oc2ccc(NC(=O)Nc3ccc(F)cc3)cc2C1=O
inactive: [1] | [2] | [3] | [4] | [5] | [6] -19% [at 16 µM, active compounds read low] | [7] | [8]

C[C@@H]1CCCCO[C@H](CN(C)Cc2ccc(Cl)c(Cl)c2)[C@H](C)CN([C@@H](C)CO)C(=O)c2cc(NC(=O)Nc3ccc(F)cc3)ccc2O1
inactive: [1] | [2] | [3] | [4] | [5] | [6] 22.7% [at 8 µM, active compounds read low] | [7] | [8]

COc1cccc(S(=O)(=O)Nc2ccc3c(c2)[C@H]2C[C@H](CC(=O)NCc4ccccc4F)O[C@H](CO)[C@H]2O3)c1
inactive: [1] | [2] | [3] | [4] | [5] | [6] 44.6% [at 0.5 µM, active compounds read low] | [7] | [8]

O=C(C[C@H]1CC[C@@H]2[C@H](COC[C@@H](O)CN2S(=O)(=O)c2cccc(Cl)c2)O1)Nc1ccc(-c2ccccc2)cc1
inactive: [1] | [2] | [3] | [4] | [5] | [6] -18.4% | [7] | [8]

COc1ccc(CN2[C@H](CO)[C@H]3c4ccccc4NC[C@H]32)cc1
inactive: [1] | [2] | [3] | [4] | [5] | [6] 26.6% [at 0.5 µM, active compounds read low] | [7] | [8]

C[C@H]1CN([C@@H](C)CO)C(=O)c2c(c3ccccc3n2C)-c2ccccc2CO[C@H]1CN(C)S(=O)(=O)c1ccc(C(F)(F)F)cc1
inactive: [1] | [2] | [3] | [4] | [5] | [6] -24.4% | [7] | [8]

COc1ccc(CN(C)C[C@@H]2OCCCC[C@@H](C)Oc3ccc(NC(=O)Nc4ccc(C(F)(F)F)cc4)cc3C(=O)N([C@@H](C)CO)C[C@H]2C)cc1
inactive: [1] | [2] | [3] | [4] | [5] | [6] -5.22% [at 16 µM, active compounds read low] | [7] | [8]

C[C@@H]1CN([C@H](C)CO)C(=O)c2cc(NS(=O)(=O)c3cccs3)ccc2O[C@@H](C)CCCCO[C@H]1CN(C)Cc1ccc(C(F)(F)F)cc1
inactive: [1] | [2] | [3] | [4] | [5] | [6] -10.6% [at 16 µM, active compounds read low] | [7] | [8]

Cc1ccc(S(=O)(=O)N(C)C[C@@H]2OCCCC[C@@H](C)Oc3ccc(NS(=O)(=O)c4ccc(Cl)cc4)cc3C(=O)N([C@H](C)CO)C[C@H]2C)cc1
inactive: [1] | [2] | [3] | [4] | [5] | [6] -13.3% [at 4.2 µM, active compounds read low] | [7] | [8]

Cc1ccc(S(=O)(=O)N(C)C[C@@H]2OCCCC[C@H](C)Oc3ccc(NS(=O)(=O)c4ccc(F)cc4)cc3C(=O)N([C@H](C)CO)C[C@H]2C)cc1
inactive: [1] | [2] | [3] | [4] | [5] | [6] -6.55% | [7] | [8]

CN1c2ccc(-c3ccccc3)cc2[C@@H]2[C@@H](CCN2C(=O)NC2CCCCC2)[C@@H]1CO
inactive: [1] | [2] | [3] | [4] | [5] | [6] 7.48% [at 0.26 µM, active compounds read low] | [7] | [8]

C[C@H]1CN([C@@H](C)CO)S(=O)(=O)c2ccc(-c3ccc(C#N)cc3)cc2O[C@@H]1CN(C)Cc1cccc(F)c1
inactive: [1] | [2] | [3] | [4] | [5] | [6] -11.6% [at 16 µM, active compounds read low] | [7] | [8]

C[C@@H]1CN([C@@H](C)CO)C(=O)Cc2cc(NC(=O)Nc3ccc(C(F)(F)F)cc3)ccc2O[C@H]1CN(C)Cc1ccc(Oc2ccccc2)cc1
inactive: [1] | [2] | [3] | [4] | [5] | [6] -19.5% | [7] | [8]
